For assay [1], the system named is Falciformispora senegalensis CBS197.79. The assay is described as follows: growth relative to untreated control; higher = less inhibition, active = 20 or less. A digest of the protocol:
(§1)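 For each test, a hyphal fragment suspension of M. mycetomatis MM55 or F. senegalensis CBS197.79 was prepared in colourless RPMI 1640 with L-glutamine and MOPS at 68–72% transmission at 660 nm. Exposure to compound at 100 or 25 µM ran for 7 days at 37 °C in 96-well plates, followed by viability reading with MTS (2 h, 490 nm) or resazurin (600 nm). Growth corresponds to metabolic activity relative to the untreated growth control after correction of both with a blank of medium and dye.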

The test system of assay [2] is Madurella mycetomatis MM55. The assay is described as above. The method in brief:
as §1

Unmarked numbers belong to inactive results.

For `CCC(CC)c1cccc(OC(=O)NC)c1.CCCC(C)c1cccc(OC(=O)NC)c1`, the growth was 98.4% in assay [1] (25 µM) and 81.9% in assay [1] (100 µM).

On to `CN1C2CCC1CC(C#N)C2` (stereo not drawn), for which the growth in assay [1] (25 µM) was 92.1%; in assay [1] (100 µM), 85.8%.

`CCOC(=O)CC(SP(=S)(OC)OC)C(=O)OCC` (stereo not drawn): the growth was 98.4% in assay [1] (25 µM) and 95.2% in assay [1] (100 µM).

With `COc1ccc(CCN2CCC(Nc3nc4ccccc4n3Cc3ccc(F)cc3)CC2)cc1`, the growth is 12.9% (active) in assay [1] (25 µM), 15% (active) in assay [1] (100 µM), 3.51% (active) in assay [2] (25 µM) and 4.43% (active) in assay [2] (100 µM).

As to `COP(=S)(OC)Oc1ccc(Sc2ccc(OP(=S)(OC)OC)cc2)cc1`, the growth in assay [1] (25 µM) is 93.4%; in assay [1] (100 µM) it was 92.8%.

Turning to `CC(F)c1ncnc(NCCc2ccc(OC(F)(F)F)cc2)c1Cl` (stereo not drawn), the growth is 90.5% in assay [1] (25 µM), 82.9% in assay [1] (100 µM), 11% (active) in assay [2] (25 µM) and 10.1% (active) in assay [2] (100 µM).

In the case of `CCOc1ccc(C(C)(C)COCc2cccc(Oc3ccccc3)c2)cc1`, the growth in assay [1] (25 µM) is 79.4%; in assay [1] (100 µM) it was 39.3%.

For the compound `CCOCn1c(-c2ccc(Cl)cc2)c(C#N)c(Br)c1C(F)(F)F`, the growth in assay [1] (25 µM) was 79.6%; in assay [1] (100 µM) it was 76.5%.

In the case of `CNC(=O)Oc1cccc2ccccc12`, the growth in assay [1] (25 µM) is 99.6%; in assay [1] (100 µM), 108%.

As for `Clc1cc(Cl)cc(Nc2nc3cnc(NC4CCCC4)cc3n2C2CCNC2)c1` (stereo not drawn), the growth in assay [1] (25 µM) is 52.2%; in assay [1] (100 µM), 77.4%.

As to `N#CCNC(=O)c1cnccc1C(F)(F)F`, the growth in assay [1] (25 µM) was 85.9%; in assay [1] (100 µM), 87.5%.

For the compound `CC(C)Nc1cc2c(cn1)nc(Nc1cc(Cl)cc(C(F)(F)F)c1)n2C1CCNC1` (stereo not drawn), the growth in assay [1] (25 µM) was 66.7%; in assay [1] (100 µM), 28.6%.

As to `N#Cc1nn(-c2c(Cl)cc(C(F)(F)F)cc2Cl)c(N)c1S(=O)C(F)(F)F` (stereo not drawn), the growth was 92.1% in assay [1] (25 µM), 88.4% in assay [1] (100 µM), 120% in assay [2] (25 µM) and 86.5% in assay [2] (100 µM).

With `CC1(C)CNC(=NN=C(C=Cc2ccc(C(F)(F)F)cc2)C=Cc2ccc(C(F)(F)F)cc2)NC1`, the growth in assay [1] (25 µM) is 88.7%; in assay [1] (100 µM), 107%.

Regarding `CNC(=O)c1cc(C#N)cc(C)c1NC(=O)c1cc(Br)nn1-c1ncccc1Cl`, the growth in assay [1] (25 µM) is 89.6%; in assay [1] (100 µM), 103%; in assay [2] (25 µM), 69.7%; in assay [2] (100 µM), 55.9%.

As to `CNC(=O)O/N=C(/C)SC`, the growth was 86.2% in assay [1] (25 µM), 89.3% in assay [1] (100 µM), 112% in assay [2] (25 µM) and 137% in assay [2] (100 µM).

For `CN1COCN(Cc2cnc(Cl)s2)/C1=N/[N+](=O)[O-]`, the growth is 93% in assay [1] (25 µM), 86.8% in assay [1] (100 µM), 87.9% in assay [2] (25 µM) and 126% in assay [2] (100 µM).

Take `CN(C)[C@@H]1C(=O)C(C(N)=O)=C(O)[C@@]2(O)C(O)=C3C(=O)c4c(O)cccc4[C@@](C)(O)[C@H]3C[C@@H]12`: the figures for the growth in assay [1] (25 µM) and in assay [1] (100 µM) were 99.7% and 94.1%, respectively.

`C/C=C(\C)C(=O)O[C@H]1C[C@@H](OC(C)=O)[C@@]2(C(=O)OC)CO[C@H]3[C@@H](O)[C@@](C)([C@]45O[C@@]4(C)[C@H]4C[C@@H]5O[C@@H]5OC=C[C@@]54O)[C@H]4[C@]1(CO[C@]4(O)C(=O)OC)[C@@H]32`: the results for the growth in assay [1] (25 µM) and in assay [1] (100 µM) were 89.6% and 96.1%, respectively.

As to `O=C1C=C(N(Cc2ccc(Cl)nc2)CC(F)F)CO1`, the growth in assay [1] (25 µM) is 96.7%; in assay [1] (100 µM), 89.3%; in assay [2] (25 µM), 92.5%; in assay [2] (100 µM), 114%.

In the case of `CC(C)=CC1C(C(=O)OC(C#N)c2cccc(Oc3ccccc3)c2)C1(C)C` (stereo not drawn), the growth in assay [1] (25 µM) was 78.2%; in assay [1] (100 µM), 101%.

Take `CN/C(=N/CC1CCOC1)N[N+](=O)[O-]` (stereo not drawn): the results for the growth in assay [1] (25 µM) and in assay [1] (100 µM) were 91.8% and 92.9%, respectively.

Regarding `CNCCn1c(Nc2cc(Cl)cc(C(F)(F)F)c2)nc2cnc(NC3CC(F)(F)C3)cc21`, the growth in assay [1] (25 µM) was 69%; in assay [1] (100 µM), 26.2%; in assay [2] (25 µM), 22.2%; in assay [2] (100 µM) it was 6.62% (active).

With `CN(C)CCn1c(Nc2cc(Cl)cc(C(F)(F)F)c2)nc2cnc(NC3CCC3)cc21`, the growth in assay [1] (25 µM) is 102%; in assay [1] (100 µM), 104%.

Turning to `CCS(=O)c1c(C#N)nn(-c2c(Cl)cc(C(F)(F)F)cc2Cl)c1N` (stereo not drawn), the growth in assay [1] (25 µM) was 82.1%; in assay [1] (100 µM), 83.7%; in assay [2] (25 µM), 91.7%; in assay [2] (100 µM) it was 92.4%.

The values are drawn from the supplement of paper PMC11172423.
